Assay outcomes as filed in PubChem.
LDHA block = qHTS assay for inhibitors of human lactate dehydrogenase | purified LDHA, NADH/diaphorase-resazurin fluorescence; hits give low values | activity change, % (values are at about 110 or 230 µM) | hit rate 0.15% among 480,000; in the data active means activity change below about -30%;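 further: plate controls were DMSO wells for no effect and wells without enzyme for full effect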
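Human LDH5 at 2 nM final in Tris HCl pH 7.4 with 0.06 mM NADH and 0.2 mM pyruvate, reacted 5 minutes at room temperature. Remaining NADH coupled via diaphorase/resazurin; resorufin fluorescence read at 0 and 20 minutes, normalized to enzyme-free and DMSO wells.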
D1 potentiator = Potentiators of Human D1 Dopamine Receptor: qHTS. hit rate 0.036% among 360,000. HEK293 TREx D1 cells, calcium flux, dopamine EC20 potentiation. AID 504651, 2011. potentiation, % at 10 µM; in the data active means potentiation above about 30%; further: 0% is about no effect
TRHR ag = qHTS for Small Molecule Agonists and Allosteric Enhancers of Human TRH Receptor: Primary Screen for Agonists | activation, % at 2 µM | TRHR cells, calcium flux fluo-8, FDSS agonist mode | hit rate 0.18% among 360,000; further: 0% is about no effect
Target sequence (P34981 whole entry, looked up): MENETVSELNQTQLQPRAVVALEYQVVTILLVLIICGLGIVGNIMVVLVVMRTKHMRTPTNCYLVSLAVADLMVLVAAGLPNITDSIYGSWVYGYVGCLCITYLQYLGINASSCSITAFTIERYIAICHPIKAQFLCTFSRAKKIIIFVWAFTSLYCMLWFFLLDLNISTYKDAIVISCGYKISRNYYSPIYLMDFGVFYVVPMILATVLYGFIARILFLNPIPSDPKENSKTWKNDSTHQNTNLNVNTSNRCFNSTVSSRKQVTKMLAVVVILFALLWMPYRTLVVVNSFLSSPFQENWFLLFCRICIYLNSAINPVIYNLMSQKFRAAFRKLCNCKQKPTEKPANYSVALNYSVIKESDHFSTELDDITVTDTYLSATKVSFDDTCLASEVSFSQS
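Agonist-mode FDSS calcium read (Ex 480/Em 530, 1 s cycles) in 1536-well TRHR cells with fluo-8 dye, after 10-cycle baseline and 23 nL compound addition; TRH at EC20 (10 nM final) added afterwards for the enhancer phase.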
D1 agonist = Allosteric Agonists of the Human D1 Dopamine Receptor: qHTS; HEK293 T-REx D1 cells, calcium flux, agonist mode; activation, % at 2 µM; hit rate 1% among 360,000; AID 504660, 2011; further: 0% is about no effect
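Agonism was scored from calcium flux recorded over 180 s (1 read/s) after pintool compound addition, following a 10-cycle baseline. Cells were inducible force-coupled HEK293 TREx D1, plated overnight at 30 C and loaded with no-wash calcium dye.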
D1 antagonist = Antagonist of Human D 1 Dopamine Receptor: qHTS; D(1A) dopamine receptor (Homo sapiens), P21728; HEK293 TREx D1 cells, calcium flux, dopamine EC80; hits give low values; activity change, negative = inhibition, % at 10 µM; hit rate 3.2% among 360,000; AID 504652, 2011; in the data active means activity change below about -30%; further: on the % scale 0 is the no-effect control and ±100 the full control effect
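Antagonism measured as reduced calcium response to an EC80 dopamine addition following 180 s compound pre-read; cells were inducible HEK293 Trex D1 plated overnight at 30 C, read kinetically at 1 cycle/sec.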
TRHR PAM = qHTS for Small Molecule Agonists and Allosteric Enhancers of Human TRH Receptor: Primary Screen for Enhancers. Thyrotropin-releasing hormone receptor (Homo sapiens), P34981. TRHR cells, fluo-8 calcium fluorescence, EC20 TRH enhancement. enhancement, % at 2 µM. hit rate 0.66% among 360,000. AID 493056, 2011; in the data active means enhancement above about 30%; further: 0% is about no effect
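Enhancer read-out: after compound pinning and an initial kinetic agonist-mode read, an EC20 of TRH (10 nM final) was injected and fluo-8 calcium signal (Ex 480/Em 530) followed at 1 s/cycle for 100 cycles in TRHR-expressing cells.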
The depositor's hits bear a star; . = no result given; ! = not active in a repeat. This is a sample that favours compounds with a hit; in the whole collection about 3.6% have one here. Unless noted, no stated cut-off is given here; in the data, active means activation above about 30%; inactive means the rest.

SMILES	LDHA block	D1 potentiator	TRHR ag	D1 agonist	D1 antagonist	TRHR PAM
Cc1ccc(NC(=O)C(C)n2nc(C(=O)O)c3ccccc3c2=O)cc1 (stereo unspecified)	4	.	.	.	.	.
CCOc1ccccc1OCCCOc1ccc(C)cc1Cl	-7	-6	1	3	-86*	-4
Cn1c(=O)c2c(ncn2CC(=O)Nc2c(Cl)cccc2Cl)n(C)c1=O	10	.	.	.	.	.
O=C(Cn1nc(-c2ccc(Cl)cc2)c2ccccc2c1=O)N1CCCCC1	1	.	.	.	.	.
COCCn1cc(C(=O)NCCc2ccccc2C)ccc1=O	3	.	.	.	.	.
CC(=O)c1cccc(NC(=O)CSc2ccc(-c3ccco3)nn2)c1	4	-9	0	1	-56*	-1
CCOC(=O)C1CCN(S(=O)(=O)c2ccc(NC(=O)c3ccco3)cc2)CC1	-1	-6	-1	2	-33*	1
COc1ccc(N2CC(C(=O)Nc3ccc([N+](=O)[O-])cc3Br)CC2=O)cc1 (stereo unspecified)	-11	-6	0	-1	-5	0
O=C(Nc1ccccc1C(F)(F)F)NC1CCCCCCC1	1	-5	1	3	-31*	-4
O=C(NC1CCCC1)c1ccc(Oc2ccccc2)cc1	-4	.	.	.	.	.
C=C(C)Cn1c(SCC(=O)Nc2ccccc2)nc2c1c(=O)n(C)c(=O)n2C	-12	.	.	.	.	.
CCOc1cc(/C=C2/NC(=O)NC2=O)cc(I)c1OCC(=O)OC	-3	.	.	.	.	.
CC1(C)N([O-])C(c2ccccc2)=C[N+](=O)C1(C)C	-5	-8	0	2	-1	-3
CC(=O)Nc1ccc(NC(=O)c2ccc3c(c2)N(Cc2cccc(Cl)c2)C(=O)c2ccccc2S3(=O)=O)cc1	-2	-3	-2	10	8	3
COc1ccc(C2N(c3ccc(Cl)cc3)C(=O)C3CCCN32)cc1 (stereo unspecified)	0	0	-1	3	-38*	5
COc1ccc(OC)c(/C=N/N=C(\N)c2nonc2N)c1	0	-3	0	1	-30*	-5
COc1ccccc1COC(=O)Nc1c(C)nn(C)c1Cl	-2	-8	0	10	-43*	-11
Fc1ccccc1CNC(=S)NCCc1ccccc1	9	.	.	.	.	.
O=S(Cc1cccc(C(F)(F)F)c1)Cc1cccc(C(F)(F)F)c1	1	.	.	.	.	.
COc1ccc(Oc2c(C)oc3cc(OCC(=O)NC4CC4)ccc3c2=O)cc1	-2	.	.	.	.	.
CCOC(=O)Cn1nnc(-c2cc(OC)c(OC)c(OC)c2)n1	-5	-2	0	5	-20	-4
CCOc1ccc(N(CC(=O)Nc2ccc3c(c2)OCO3)S(=O)(=O)c2ccccc2)cc1	-2	-2	0	2	-46*	13
COc1cccc(-c2noc(C3CCCN(C(=O)CC(C)(C)C)C3)n2)c1 (stereo unspecified)	-8	-6	0	2	-67*	7
COc1ccc(Oc2c(O)c3ccccc3n(C)c2=O)cc1	8	-2	0	2	-45*	6
O=c1cc(N2CCOCC2)[nH]c(=O)n1-c1ccc(Br)cc1	-6	1	1	3	0	-5
SMILES	LDHA block	D1 potentiator	TRHR ag	D1 agonist	D1 antagonist	TRHR PAM
CC1=NN(C(=O)c2cccc(Cn3nc(C)c([N+](=O)[O-])c3C)c2)C(O)(C(F)(F)F)C1 (stereo unspecified)	-2	0	0	2	.	-1
O=C(/C=C/c1ccco1)Oc1cc(Br)cc(/C=N/NC(=O)c2ccccc2O)c1	6	-10	4	12	-35*	5
COc1ccccc1-c1ccc(=O)n(CC(=O)NC2CCc3ccccc32)n1 (stereo unspecified)	-6	5	0	88*	23	2
Cc1ccc(CNC(=O)C2CCCN(S(=O)(=O)c3cc(-c4noc(C)n4)ccc3C)C2)cc1 (stereo unspecified)	-10	.	.	.	.	.
Cc1ccc(S(=O)(=O)N2CCN(C(=O)c3cc4ccc(F)cc4nc3C)CC2)c(C)c1	3	.	.	.	.	.
CC(C)c1ccc(C(O)c2nc3ccccc3n2C)cc1 (stereo unspecified)	2	2	-1	11	-36*	3
C#CCOCCOCCOCCNc1nc(N2CCN(C(=O)CCCCCCCCCCNC(=O)Cn3cc(CCCCCN)nn3)CC2)nc(N2CCN(C(=O)CCCCCCCCCCNC(=O)[C@H]([C@@H](C)CC)n3cc(CCCCCN)nn3)CC2)n1	0	20	9	43*	110	4
Cc1cc(CN2CCCCC2C(=O)Nc2ccc(Oc3cccnc3)cc2)oc1C (stereo unspecified)	2	-6	0	3	-33*	5
Cc1oc(-c2ccccc2)nc1CC(=O)NC(C)c1ccco1 (stereo unspecified)	18	.	.	.	.	.
O=S(=O)(NCc1cccs1)c1ccc(Br)cc1	0	-3	0	4	-33*	4
C=CCSC(=S)Nc1c(C)n(C)n(-c2ccccc2)c1=O	-3	2	1	3	-1	5
N#CCCNC(=O)CN1CCCC(c2nc3ccccc3o2)C1 (stereo unspecified)	3	.	.	.	.	.
Cc1ccc(NC(=O)C(=O)NCC2OCCc3ccccc32)cc1 (stereo unspecified)	-2	0	0	2	-6	33*
COc1ccccc1C(=O)Oc1ccc(F)cc1C(=O)/C=C/c1ccc(C)cc1	-1	.	.	.	.	.
Cc1csc(SCC(=O)Nc2ccc(C)c(F)c2)n1	-9	3	-1	1	-39*	-3
O=C1NCCNC1(c1c[nH]c2ccccc12)C(F)(F)F (stereo unspecified)	4	2	0	4	9	4
CCC(C)NC(=O)CCNS(=O)(=O)c1ccc(Br)cc1 (stereo unspecified)	-8	2	-1	2	-93*	7
CC(=O)c1ccc(NC(=S)N(CCCN(C)C)Cc2ccccc2)cc1	-7	-2	1	8	4	3
CCOc1ccc(-n2c(=O)[nH]cc(C(=O)N3CCCc4ccccc43)c2=O)cc1	1	0	0	1	-1	-1
CCSC1=N/C(=C\c2cccnc2)C(=O)N1c1ccccc1	-7	-18	0	1	-68*	8
Cc1ccc(Oc2ccc(NC(=O)C3(C#N)CCCC3)cc2)cc1	0	.	.	.	.	.
C=CCOC(=O)/C(=C\c1ccccc1)NC(=O)c1ccco1	3	-4	0	3	-43*	7
